The values below come from PubChem BioAssay (Tox21).

The target in assay [1] is Cytochrome P450 2C19 (Homo sapiens) (UniProt P33261). In words: Cytochrome P450 Family 2 Subfamily C Member 19 (CYP2C19) small molecule antagonists: luciferase reporter qHTS assay (AID 1671197). Further: nearly all actives have a fitted effect of over 65% in size. Further: potency means the concentration at half of the fitted maximal effect. A digest of the protocol: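 Light output is proportional to CYP2C19 activity: proluciferin substrate is converted to luciferin, then detected by a luciferin detection reagent that also stops the 1 h, 37C NADPH-driven reaction. Ketoconazole serves as positive control.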
Cytochrome P450 2C19 (Homo sapiens), sequence (P33261 whole entry, looked up): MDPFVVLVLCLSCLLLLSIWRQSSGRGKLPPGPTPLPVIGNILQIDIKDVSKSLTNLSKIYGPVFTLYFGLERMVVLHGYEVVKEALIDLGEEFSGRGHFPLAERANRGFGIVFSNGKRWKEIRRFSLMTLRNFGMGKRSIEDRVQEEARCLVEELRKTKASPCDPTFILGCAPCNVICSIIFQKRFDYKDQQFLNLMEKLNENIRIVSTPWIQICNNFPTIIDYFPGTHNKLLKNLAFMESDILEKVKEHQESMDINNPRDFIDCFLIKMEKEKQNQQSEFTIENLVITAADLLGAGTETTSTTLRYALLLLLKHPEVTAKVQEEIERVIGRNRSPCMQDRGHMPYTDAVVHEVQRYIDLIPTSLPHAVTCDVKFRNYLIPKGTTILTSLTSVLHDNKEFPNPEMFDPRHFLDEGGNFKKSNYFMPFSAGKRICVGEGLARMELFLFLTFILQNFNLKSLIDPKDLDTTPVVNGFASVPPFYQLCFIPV

Assay [2] deals with Cytochrome P450 2C9 (Homo sapiens) (UniProt P11712). In words: Cytochrome P450 Family 2 Subfamily C Member 9 (CYP2C9) small molecule antagonists: luciferase reporter qHTS assay (AID 1671198). Further: nearly all actives have a fitted effect of over 50% in size. Further: potency means the concentration at half of the fitted maximal effect. In short, it runs like this: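 CYP2C9 activity was measured with a P450-Glo proluciferin substrate. Enzyme–substrate mix was held with compound for 10 min at room temperature, then NADPH regeneration solution was added for 1 h at 37C. Luciferin product was read as luminescence.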
Cytochrome P450 2C9 (Homo sapiens), sequence (P11712 whole entry, looked up): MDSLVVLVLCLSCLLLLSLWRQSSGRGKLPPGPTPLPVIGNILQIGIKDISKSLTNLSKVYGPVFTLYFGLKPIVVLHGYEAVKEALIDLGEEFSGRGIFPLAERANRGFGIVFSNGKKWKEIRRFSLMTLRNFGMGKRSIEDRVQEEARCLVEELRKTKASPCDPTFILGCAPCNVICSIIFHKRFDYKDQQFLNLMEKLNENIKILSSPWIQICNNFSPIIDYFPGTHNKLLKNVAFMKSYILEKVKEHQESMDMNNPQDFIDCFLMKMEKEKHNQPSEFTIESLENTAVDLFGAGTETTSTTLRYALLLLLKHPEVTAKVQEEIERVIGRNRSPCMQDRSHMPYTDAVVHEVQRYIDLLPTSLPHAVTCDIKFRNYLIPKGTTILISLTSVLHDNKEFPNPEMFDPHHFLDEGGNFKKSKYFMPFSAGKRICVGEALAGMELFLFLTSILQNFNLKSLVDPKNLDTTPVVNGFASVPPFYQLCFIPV

Assay [3] addresses Voltage-gated inwardly rectifying potassium channel KCNH2 (Homo sapiens) (UniProt Q12809). In words: Human Ether-a-go-go-Related Gene (hERG) channel small molecule antagonists: fluorescence cell-based qHTS assay (AID 1671200). Further: nearly all actives have a fitted effect of over 50% in size. Further: potency means the concentration at half of the fitted maximal effect. A digest of the protocol: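 U2OS cells expressing the channel were plated at 1000 cells/well, incubated overnight at 37 C, then loaded with FluxOR II thallium-sensitive dye for 1 h at room temperature in the dark, with a further 10 min at room temperature before stimulation.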

Assay [4] addresses Cytochrome P450 1A2 (Homo sapiens) (UniProt P05177). In words: Cytochrome P450 Family 1 Subfamily A Member 2 (CYP1A2) small molecule antagonists: luciferase reporter qHTS assay (AID 1671199). Further: nearly all actives have a fitted effect of over 50% in size. Further: potency means the concentration at half of the fitted maximal effect. In short, it runs like this: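 Signal from luciferin formed by CYP1A2 from a proluciferin substrate is read as luminescence, expressed in relative luminescence units. Compounds sit with enzyme 10 min, NADPH-driven reaction runs 1 h, all at room temperature.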

In assay [5] the target is Cytochrome P450 3A4 (Homo sapiens) (UniProt P08684). In words: Cytochrome P450 Family 3 Subfamily A Member 4 (CYP3A4) small molecule antagonists: luciferase reporter qHTS assay (AID 1671201). Further: series mostly up to about 120 µM; nearly all actives have a fitted effect of over 50% in size. A digest of the protocol: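 P450-Glo CYP3A4 system with proluciferin substrate; compounds preincubated 10 min RT with enzyme-substrate mix, then NADPH regeneration added for 1 h RT. Detection reagent 20 min, luminescence read as relative luminescence units.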
Cytochrome P450 3A4 (Homo sapiens), sequence (P08684 whole entry, looked up): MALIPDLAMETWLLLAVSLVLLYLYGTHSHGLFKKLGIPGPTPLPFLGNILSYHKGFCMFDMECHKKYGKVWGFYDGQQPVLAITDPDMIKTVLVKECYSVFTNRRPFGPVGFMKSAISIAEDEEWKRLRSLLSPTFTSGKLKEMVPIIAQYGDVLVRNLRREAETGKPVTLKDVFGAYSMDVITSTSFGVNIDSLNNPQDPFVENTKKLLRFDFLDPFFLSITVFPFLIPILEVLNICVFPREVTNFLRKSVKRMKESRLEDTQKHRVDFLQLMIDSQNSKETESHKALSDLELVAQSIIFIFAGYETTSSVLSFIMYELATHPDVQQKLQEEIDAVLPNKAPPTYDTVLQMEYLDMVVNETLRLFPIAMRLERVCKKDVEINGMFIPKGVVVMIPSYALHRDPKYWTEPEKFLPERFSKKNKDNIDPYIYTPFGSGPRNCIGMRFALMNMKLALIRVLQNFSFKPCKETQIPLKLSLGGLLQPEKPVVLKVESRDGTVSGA

Results filed as inconclusive are left out. Calls of active or inactive are those of the source. The call rests on the fitted dose curve; in most records, active means well fitted curve in the direction sought with a large enough effect in the repeat runs; inconclusive means weak or mixed curves; inactive means no such curve, though single readings can be large; an effect the other way counts as inactive or inconclusive.

Cytochrome P450 1A2 (Homo sapiens), sequence (P05177 whole entry, looked up): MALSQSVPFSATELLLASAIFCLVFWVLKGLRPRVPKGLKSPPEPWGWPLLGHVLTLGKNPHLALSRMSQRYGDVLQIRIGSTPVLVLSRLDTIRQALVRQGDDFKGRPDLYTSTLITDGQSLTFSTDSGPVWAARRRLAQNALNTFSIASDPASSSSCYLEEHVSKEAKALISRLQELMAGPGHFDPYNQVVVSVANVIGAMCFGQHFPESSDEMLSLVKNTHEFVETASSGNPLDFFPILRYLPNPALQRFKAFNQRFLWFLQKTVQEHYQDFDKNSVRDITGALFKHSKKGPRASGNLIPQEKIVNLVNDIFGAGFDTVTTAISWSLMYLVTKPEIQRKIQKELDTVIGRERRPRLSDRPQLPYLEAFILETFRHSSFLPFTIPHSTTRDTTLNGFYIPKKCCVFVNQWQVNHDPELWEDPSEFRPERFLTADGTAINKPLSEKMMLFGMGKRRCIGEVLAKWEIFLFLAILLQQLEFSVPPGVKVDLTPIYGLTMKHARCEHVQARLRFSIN
Voltage-gated inwardly rectifying potassium channel KCNH2 (Homo sapiens), sequence (Q12809 whole entry, looked up): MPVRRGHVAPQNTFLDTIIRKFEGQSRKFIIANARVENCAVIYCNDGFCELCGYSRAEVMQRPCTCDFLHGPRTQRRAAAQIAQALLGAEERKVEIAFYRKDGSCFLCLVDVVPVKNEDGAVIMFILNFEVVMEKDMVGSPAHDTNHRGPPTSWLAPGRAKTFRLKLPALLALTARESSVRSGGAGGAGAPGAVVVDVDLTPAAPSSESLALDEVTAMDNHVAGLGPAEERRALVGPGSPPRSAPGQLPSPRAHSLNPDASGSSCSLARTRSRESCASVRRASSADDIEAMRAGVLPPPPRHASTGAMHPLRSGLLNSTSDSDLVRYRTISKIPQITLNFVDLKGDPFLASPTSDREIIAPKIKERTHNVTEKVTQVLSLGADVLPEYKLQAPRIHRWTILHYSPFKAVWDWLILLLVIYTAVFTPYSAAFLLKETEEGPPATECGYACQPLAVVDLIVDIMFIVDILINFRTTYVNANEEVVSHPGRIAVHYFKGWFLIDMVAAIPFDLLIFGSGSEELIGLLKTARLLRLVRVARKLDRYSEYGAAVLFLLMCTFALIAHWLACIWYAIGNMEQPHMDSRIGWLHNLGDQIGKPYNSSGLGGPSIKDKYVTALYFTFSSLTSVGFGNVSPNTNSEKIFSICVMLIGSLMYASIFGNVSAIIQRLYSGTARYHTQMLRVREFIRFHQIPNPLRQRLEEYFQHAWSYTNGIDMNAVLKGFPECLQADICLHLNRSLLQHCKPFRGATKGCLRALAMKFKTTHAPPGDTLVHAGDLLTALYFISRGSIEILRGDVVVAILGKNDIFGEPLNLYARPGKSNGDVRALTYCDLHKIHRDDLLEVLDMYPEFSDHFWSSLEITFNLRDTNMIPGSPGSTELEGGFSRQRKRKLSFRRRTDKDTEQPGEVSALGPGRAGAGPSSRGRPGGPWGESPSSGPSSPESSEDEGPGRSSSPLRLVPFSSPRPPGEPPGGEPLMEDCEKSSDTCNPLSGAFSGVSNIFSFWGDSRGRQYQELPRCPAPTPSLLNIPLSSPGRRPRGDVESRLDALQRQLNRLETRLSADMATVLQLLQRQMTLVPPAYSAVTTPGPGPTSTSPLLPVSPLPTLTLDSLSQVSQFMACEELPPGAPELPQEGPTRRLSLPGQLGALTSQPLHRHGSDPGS

In the case of `CC1(CN2CCC(n3c(=O)[nH]c4ccccc43)CC2)OCc2ccccc2-n2cccc21` (stereo not drawn), the Potency in assay [1] was 21.9 µM (active); in assay [2], 13.8 µM (active); in assay [3], 8.49 µM (active).

In the case of `C=C(C)C(=O)OCCOCCOC(=O)C(=C)C`, the Potency is 8.94 µM (active) in assay [1] and 15.9 µM (active) in assay [4]. For the same compound, the Potency result in assay [3] is “inactive”.

On to `C[C@@]12CCC[C@H]1[C@@H]1CC[C@H]3C[C@@H](O)CC[C@]3(C)[C@H]1CC2`, for which the Potency in assay [1] is 7.76 µM (active). Further, the Potency entry in assay [4] and in assay [3] was “inactive” each time.

For the compound `CCOC(=O)[C@H](CCc1ccccc1)N[C@@H](C)C(=O)N(CC(=O)O)C1Cc2ccccc2C1`, the Potency was 6.92 µM (active) in assay [1] and 15.5 µM (active) in assay [2]. Also, in assay [3], the Potency result is “inactive”.

`CCOC(=O)c1ccc(OCCN2C[C@H](O)[C@@H](O)[C@H](O)[C@H]2CO)cc1`: the Potency result in assay [1], in assay [2], in assay [3] and in assay [5] was “inactive” each time.

`COC(=O)CCS`: the Potency in assay [1] is 70.4 µM (active). Moreover, the Potency entry in assay [2], in assay [3] and in assay [5] was “inactive” in each case.

Take `NC(=O)c1ccncc1`: the Potency entry in assay [1], in assay [2] and in assay [3] was “inactive” throughout.

Regarding `C=CC(=O)OCC1CC2CC1C1CCC(COC(=O)C=C)C21` (stereo not drawn), the Potency is 5.03 µM (active) in assay [1] and 35.6 µM (active) in assay [4].

As for `CC(C)(C)CC(=O)OCC(=O)[C@@]1(O)CC[C@H]2[C@@H]3CCC4=CC(=O)C=C[C@]4(C)[C@H]3[C@@H](O)C[C@@]21C`, the Potency in assay [1] is 9.77 µM (active). The Potency entry in assay [4] and in assay [3] was “inactive” throughout.

With `CC(O)c1ccccc1` (stereo not drawn), the Potency result in assay [1], in assay [2], in assay [3] and in assay [5] was “inactive” throughout.

For the compound `CC(CC1c2ccccc2CCc2ccccc21)CN(C)C` (stereo not drawn), the Potency in assay [1] is 8.71 µM (active). Besides, the Potency result in assay [4] was “inactive”.

On to `CCCC(=O)C(=O)O`, for which the Potency result in assay [1], in assay [2], in assay [3] and in assay [5] was “inactive” each time.

As to `Cc1ccccc1N=C(N)Nc1ccccc1C`, the Potency result in assay [1], in assay [4] and in assay [3] was “inactive” throughout.

On to `COC(=O)CS`, for which the Potency entry in assay [1], in assay [2] and in assay [3] was “inactive” throughout.

Take `Cc1ccco1`: the Potency result in assay [1], in assay [2] and in assay [3] was “inactive” each time.

As for `C[C@@H](O[C@H]1OCCN(Cc2n[nH]c(=O)[nH]2)[C@H]1c1ccc(F)cc1)c1cc(C(F)(F)F)cc(C(F)(F)F)c1`, the figures for the Potency in assay [1] and in assay [3] were 15.5 µM (active) and 8.49 µM (active), respectively. The Potency result in assay [4] is “inactive”.

On to `CCOC(=O)c1ccccc1C(=C1C=C(Br)C(=O)C(Br)=C1)c1cc(Br)c(O)c(Br)c1`, for which the Potency entry in assay [1] and in assay [3] was “inactive” throughout. For the same compound, the Potency in assay [2] is 23.7 µM (active).

As to `CCCCCCC(C)(C)C(=O)O`, the Potency in assay [1] was 71 µM (active); in assay [2], 31.7 µM (active). In addition, the Potency entry in assay [3] and in assay [5] was “inactive” each time.

In the case of `O=C1C(=O)c2ccccc2C(O)=C1C1CCC(c2ccc(Cl)cc2)CC1` (stereo not drawn), the Potency result in assay [1], in assay [4] and in assay [3] was “inactive” each time.

As for `CCC1CO1` (stereo not drawn), the Potency result in assay [1], in assay [2], in assay [3] and in assay [5] was “inactive” each time.

In the case of `CC1=Nc2ccc3ccccc3c2C1(C)C`, the Potency in assay [1] was 8.94 µM (active); in assay [4] it was 20 µM (active). Besides, the Potency result in assay [3] and in assay [5] was “inactive” each time.
